# Screening data (PubChem)
# This is a sample that favours compounds with a hit; in the whole collection about 3.5% have one here.
# KCNK9 inh: blocks the human KCNK9 two-pore domain potassium channel. Q9NPC2. HEK293 KCNK9, FluxOR thallium flux fluorescence; stronger effect = lower value. B-score at 10 µM. actives 1.2% (n = 310,000). AID 488922;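 active = ratio B-score over 3 SD below the library mean, with starting fluorescence within 5 SD of its mean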;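 note: negative B-score means less thallium flux so channel inhibition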
# Target sequence (Q9NPC2 whole entry, looked up, the tested form may be a part): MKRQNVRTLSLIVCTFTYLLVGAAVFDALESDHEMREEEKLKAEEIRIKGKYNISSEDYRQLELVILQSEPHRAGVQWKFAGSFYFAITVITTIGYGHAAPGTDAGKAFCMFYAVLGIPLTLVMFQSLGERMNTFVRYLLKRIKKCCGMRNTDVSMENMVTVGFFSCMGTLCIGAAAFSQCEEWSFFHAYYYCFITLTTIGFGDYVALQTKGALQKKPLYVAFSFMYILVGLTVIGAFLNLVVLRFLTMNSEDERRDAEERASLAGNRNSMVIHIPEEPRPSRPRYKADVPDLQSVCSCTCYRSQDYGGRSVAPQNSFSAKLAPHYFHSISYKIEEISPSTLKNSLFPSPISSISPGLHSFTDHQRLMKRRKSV
# TMEM16A act: activators or potentiators of mouse TMEM16A chloride channel; B-score at 10 µM; Q8BHY3; actives 0.3% (n = 340,000); HEK293 TMEM16A/YFP-H148Q/I152L, iodide quench fluorescence; stronger effect = lower value;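 active = fluorescence-ratio B-score plate-corrected deviation score at least 3 library SD below zero, with starting fluorescence score within 5 deviations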;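 note: channel opened by trigger with iodide after compound preincubation; score built on the fluorescence ratio of max minus min over baseline; more negative score means more quench and so TMEM16A activation or potentiation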
# KCNK3 inh: human KCNK3 channel inhibition, primary screen; O14649; CHO-KCNK3 thallium flux, FluxOR fluorescence; stronger effect = lower value; actives 0.84% (n = 340,000); AID 602410; B-score at 10 µM;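 active = B-score under library mean minus 4 SD, starting fluorescence ratio at most library mean plus 5 SD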;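 note: more negative B-score means stronger inhibition of thallium flux through KCNK3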
# Kir21 block: blocks the mouse Kir2.1 inward-rectifier potassium channel. HEK293-Kir2.1, FluxOR thallium flux fluorescence; stronger effect = lower value. actives 0.85% (n = 310,000). AID 1672. P35561. B-score at 10 µM;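 active = fluorescence ratio B-score at or below minus 3 SD of library scores, with starting-brightness B-score within 2 SD, cut at about -4.2 in these data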;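 note: channel flux triggered by added potassium and thallium sulfate stimulus; B-score of peak minus minimum fluorescence over baseline after thallium stimulus; more negative B-score means stronger Kir2.1 block with less thallium influx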
# TMEM16A inh: mouse TMEM16A channel inhibition, primary screen; Q8BHY3; HEK293 TMEM16A/YFP iodide influx fluorescence, ionomycin; normalized B-score (activity score, 25-100; higher = stronger inhibition) at 10 µM; actives 1.2% (n = 310,000); AID 588511;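 active = ratio plate-corrected score three or more library SD toward inhibition, starting fluorescence score within five deviations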;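 note: score derived from kinetic fluorescence span divided by baseline fluorescence per well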
# KCNK9 block conf: confirmation of human KCNK9 potassium channel inhibitors | shares compounds with KCNK9 inh | HEK293 KCNK9 cells, FluxOR thallium flux fluorescence | inhibition, % at 10 µM | actives 43% (n = 4,900) | AID 492992;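 active = thallium signal inhibited by more than 5 SD of the compound-free buffer control wells, on both duplicate plates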
# Kir21 sel: mouse Kir2.1 off-target activity of KCNK9 modulators. Kir2.1 cells, FluxOR thallium flux fluorescence. inhibition, % at 10 µM. shares compounds with KCNK9 inh. actives 4% (n = 4,900). AID 492993;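 active = thallium signal drop more than 5 SD beyond the mean of the no-compound control wells, seen in both duplicate plates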;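 note: signal is fluorescence rise after thallium addition divided by baseline fluorescence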
# KCNK9 uninduced: second check of KCNK9 modulator effects in non-induced HEK293 cells; inhibition, % at 10 µM; FluxOR thallium flux; AID 492997; shares compounds with KCNK9 inh; actives 40% (n = 4,900);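 active = thallium signal drop beyond 5 SD of the untreated control mean, on both duplicate plates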
# Hits are given with their value; - = inactive; . = no result shown.
SMILES,KCNK9 inh,TMEM16A act,KCNK3 inh,Kir21 block,TMEM16A inh,KCNK9 block conf,Kir21 sel,KCNK9 uninduced
COc1ccc(CC2(C)OC(c3ccc(C)cc3)=NN2C(C)=O)cc1 (configuration not stated),-,-,-,-,-,-,-,-
COc1cc(C(=O)NC(=S)Nc2ccc(N3CCCC3)cc2)cc(OC)c1OC,-,-,-,-,-,.,.,.
OCCNCc1c(OCc2ccc(Cl)cc2)ccc2ccccc12,-19,-,-,-6.8,-,76%,42%,31%
Cc1nn(-c2ccccc2)c(Cl)c1/C=N/Nc1nc2ccccc2n1C,-,-,-,-,-,-,-,-
CC[C@]12c3[nH]c4ccc(OC)cc4c3CCN1C(=O)C(CC(=O)NCCCn1ccnc1)C[C@@H]2C(=O)N1CCN(C(=O)c2ccco2)CC1 (some centres not stated),.,.,-,.,.,.,.,.
CCOC(=O)c1cnn(-c2nc(SC)nc3sc4c(c23)CCCC4)c1N,-16,-,-,-,-,66%,-,33%
O=C(Nc1cc(S(=O)(=O)N2CCOCC2)ccc1Cl)C(=O)c1c(-c2ccccc2)cc2ccccn12,-8.2,-,-,-,-,-,-,-
CN(C)c1ccc(-c2c(-c3ccc4c(c3)OCO4)noc2-c2ccsc2)cn1,-8.7,-,-,-,-,50%,-,47%
CCn1cc(/C=C(\NC(=O)c2ccc(C)cc2)C(=O)NCCCN2CCOCC2)c2ccccc21,-,-,-,-,.,.,.,.
CCCCCN(C(=O)CN1CCC(Cc2ccccc2)CC1)c1c(N)n(CCCC)c(=O)[nH]c1=O,-,-,-,-,-,.,.,.
O=[N+]([O-])c1cc(/C=N/O)ccc1Oc1cccc(Cl)c1,-10,-,-,-,-,41%,-,25%
CN1c2ccccc2N(C)C1c1ccc2c(c1)OCO2,-,-,-,-,-,.,.,.
Cc1ccc(C)c(C(=O)CCC(=O)OCn2nnc3ccccc3c2=O)c1,.,-,-,.,.,.,.,.
COc1ccc(C(=O)C2CCCN(C/C=C/c3ccccc3OC)C2)c(OC)c1 (configuration not stated),-,-5.1,-,-,-,-,-,-
O=C(CCCOc1ccc(Cl)cc1Cl)N1CCc2ccccc2C1,-,-,-,-,-,-,-,-
COC(=O)c1ccccc1NC(=O)N1c2ccccc2Sc2ccccc21,-,-,-,-,-,.,.,.
COc1ccc(-c2cc(C)no2)cc1S(=O)(=O)N1CCOc2ccccc21,-,-,-,-,-,.,.,.
CC(CN1CCCCC1)NC(=O)c1cccs1 (configuration not stated),-,-,-,-,-,.,.,.
CCCOc1ccc(C(=O)Nc2cccnc2)cc1,-,-,-,-,-,.,.,.
c1ccc(CCN(Cc2ccccc2)Cc2nc(C3CC3)no2)cc1,-9.56,-,-,-,-,-,-,38.0%
CCCCCNC(=O)c1c[nH]c2ccc(S(=O)(=O)N3CCC4(CC3)OCCO4)cc2c1=O,-,-,-,-,-,.,.,.
Cc1c(C)c(C)c(S(=O)(=O)N2CCSCC2)c(C)c1C,-,-,-,-,-,.,.,.
CCCCC(c1nnnn1Cc1ccco1)N1CCN(c2nc3ccccc3s2)CC1 (configuration not stated),-16,-,-,-,-,48%,-,33%
CSc1ccccc1OCc1cc(C(=O)N2CCc3sccc3C2)no1,-,-,-,-,-,-,-,-
Cc1ccccc1NC(=O)c1sc2nc3c(c(-c4ccco4)c2c1N)CCC3,-8.1,-,-,-,-,30%,-,26%
SMILES,KCNK9 inh,TMEM16A act,KCNK3 inh,Kir21 block,TMEM16A inh,KCNK9 block conf,Kir21 sel,KCNK9 uninduced
CC(=O)C(Cc1ccccc1)NC(=O)CCl (configuration not stated),-,-,-,-,-,.,.,.
Cc1ccc(NS(=O)(=O)c2ccc(NC(=O)c3cccs3)cc2)cc1,-,-,-,-,-,.,.,.
CCOC(=O)CNC(=O)C12CC3CC(C1)CC(c1ccc(C)cc1)(C3)C2,-,-,-,-,-,-,-,-
C[C@@H](NC(=O)c1nc[nH]c1C(=O)NC1CCN(C(=O)OC(C)(C)C)CC1)c1ccccc1,.,-,-,.,.,.,.,.
CCOc1cc(S(=O)(=O)N2CCCCCC2)ccc1F,-,-,-,-,-,.,.,.
O=S(=O)(c1ccc(Br)s1)N1CCN(Cc2ccc3c(c2)OCO3)CC1,-,-,-,-,-,-,-,-
O=C(N1CCCC1)C(F)(F)Oc1ccc(F)cc1,-,-,-,-,-,.,.,.
CCn1c2ccc(F)cc2c2nnc(SCCN3CCCCC3)nc21,-,-,-,-,-,.,.,.
COc1cccc(C(=O)C2CCCN(C/C=C/c3ccccc3OC)C2)c1 (configuration not stated),-,-,-,-,-,-,-,-
FC(F)(F)c1ccc(-c2nc(=S)[nH][nH]2)cc1,-,-,-,-,-,-,-,-
O=C(N/N=C/c1cc([N+](=O)[O-])ccc1Cl)c1cc(-c2ccccc2)nc2ccccc12,-,-,-,-,-,.,.,.
CCN(CC(=O)Nc1cc(Cl)ccc1C)C(=O)Cc1sc(C)nc1-c1ccc(F)cc1,-9.8,-,-9.7,-,-,-,-,30%
CCn1c(SCC#N)nc2c(c1=O)C1(CCCC1)Cc1ccccc1-2,-12,-,-,-,-,47%,-,-
CC(C)C(Sc1nc(-c2ccccc2)cc(-c2ccccc2)c1C#N)C(=O)O (configuration not stated),-,-,-,-,-,-,-,-
Cc1c(NC(=O)COc2c(F)c(F)c(F)c(F)c2F)c(=O)n(-c2ccccc2)n1C,-,-,-,-,-,.,.,.
O=C1N/C(=N/S(=O)(=O)Cc2ccccc2)S/C1=C/c1ccc2c(c1)OCO2,-,-,-,-,-,-,-,-
CCc1ccc(OCC(=O)c2c(O)c3ccccc3oc2=O)cc1,-,-,-,-,-,.,.,.
COc1cccc(S(=O)(=O)N2CCN(Cc3ccc4c(c3)OCO4)CC2)c1,-,-,-,-,-,-,-,-
Cc1ccc(NC(=O)COC(=O)c2csc3c2CCC(C)C3)cc1S(=O)(=O)N1CCCCC1 (configuration not stated),-9.2,-,-,-,-,32%,-,-
CCCCC(CC)COC1(c2ccccc2)OC(=O)c2ccccc21 (configuration not stated),-18,-,-,-,-,76%,-,50%
O=C(OCCN1CCN(c2ncc(C(F)(F)F)cc2Cl)CC1)c1ccc(F)cc1,-,-,-,-,-,.,.,.
COC(=O)c1cc(=O)n(Cc2ccccc2)c(=NCc2ccccc2)s1,-,.,.,-,-,.,.,.
